HT1080 IDH1KD tx – toxicity to HT-1080 IDH1 knockdown cells (counter line); HT-1080 IDH1 knockdown viability, ATP luminescence, 48 h; hit rate 2% among 360,000; Potency, µM (titrated, usually from 46.1 µM), hits mostly cytotoxic; AID 686971
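CellTiter-Glo luminescence after 48 h compound exposure at 37 degrees C of IDH1-knockdown HT-1080 cells in 5% FBS RPMI. %Activity scaled between DMSO wells and cell-free media wells, with curves fitted and assigned curve classes.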
TDP1 cell CPT – growth inhibition of DT40 Tdp1-/-;hTDP1 cells with camptothecin (screen for TDP1 inhibitors); hit rate 12% among 420,000; chicken DT40 Tdp1-/-;hTDP1 cells + 20 nM CPT, ATP luminescence, 48 h; AID 686979; Potency, µM (doses to about 46.2 µM), hits mostly inhibitors; also: nearly all actives have a fitted effect of over 55% in size
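Chicken DT40 Tdp1-/- cells complemented with human TDP1, 400 cells/well, exposed to compounds plus 20 nM camptothecin for at least 48 h at 37 C; viability read as ATP content by CellTiter-Glo luminescence.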
IL1B secr inh – inflammasome signaling inhibition, IL-1 beta readout; THP-1 LPS/ATP IL-1B secretion, AlphaLISA, 16 h; hits give low values; activity change, % at 57.5 µM; hit rate 4.7% among 360,000; AID 743279; in the data active = activity change below about -50%; inconclusive = mostly about -30% to -49%
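THP-1 cells pretreated 1 hr with compounds (up to 57.5 uM final), then stimulated with LPS (250 ng/mL final) plus ATP (1.25 mM final); secreted IL-1B measured by AlphaLISA after 16 hr, decreased signal indicating inhibition.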
HT1080NT lethal – kills 2HG-producing HT-1080-NT fibrosarcoma cells. HT-1080-NT fibrosarcoma viability, CellTiter-Glo ATP luminescence, 48 h. Potency, µM (titrated, usually from 46.1 µM), usual class: cytotoxic. AID 686970. hit rate 1.6% among 360,000;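 also: NT is the 2HG producing partner of a matched IDH1 knockdown line; nearly all actives have a fitted effect of over 55% in size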
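HT-1080-NT; 750 cells/well; 5% FBS RPMI; 48 h compound, 37 degrees C; CellTiter-Glo luminescence; curve fitting and curve-class assignment.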
DT40 TDP1 no CPT – qHTS for Inhibitors of human tyrosyl-DNA phosphodiesterase 1 (TDP1): qHTS in cells in absence of CPT | DT40 Tdp1-/- hTDP1 cells, no CPT, ATP luminescence, 48 h | Potency, µM (top dose mostly 46.2 µM), most hits filed as inhibitors | hit rate 15% among 420,000 | AID 686978, 2013; also: nearly all actives have a fitted effect of over 55% in size
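Chicken DT40 Tdp1-/- cells stably complemented with human TDP1 were seeded at 400 cells/well with DMSO in place of 20 nM camptothecin. After compound pinning, cells grew at least 48 hr at 37 °C; viability read by CellTiter-Glo luminescence.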
Numbers stand for hits; 0 = inactive; ? = inconclusive; - = not tested or not shown; ! = not confirmed by another sample; [ ] = another dose, or the depositor's remark. Rows were chosen to be rich in hits. Some 19% of all compounds tested hit in one or more screens of this group. Unless noted, calls follow the shape of the dose curve; as a rule, active = well fitted curve in the direction sought with a large enough effect; inconclusive = small, poorly fitted or top-dose-only effect, or another doubt; inactive = no such curve, though single readings can be large; an effect the other way counts as inactive or inconclusive.

SMILES	HT1080 IDH1KD tx	TDP1 cell CPT	IL1B secr inh	HT1080NT lethal	DT40 TDP1 no CPT
O=C(Nc1ccc(Br)cc1Cl)c1ccc(OCC2CCCO2)cc1 (stereo not drawn)	0	?	-81.2	0	?
O=C(Nc1ccc(Cl)cc1)N1CCN(c2ccccc2)CC1	0	?	0	0	?
Cc1cc(C(=O)COc2cccc(-n3cnnn3)c2)c(C)n1-c1ccccc1	0	23µM	?	0	21µM
COc1ccc(NC(=O)Nc2cccc(OCc3cc(=O)n4cccc(C)c4n3)c2)c(OC)c1	-	?	-	-	13µM
CCOC(=O)[C@]12CCCC=C1N(Cc1ccc(Cl)cc1Cl)C(=O)[C@H](CC(=O)NCc1cccc3ccccc13)C2	0	26µM	?	0	16µM
COc1cc(C2c3c(-c4ccccc4O)n[nH]c3C(=O)N2Cc2ccncc2)ccc1O (stereo not drawn)	-	0	-	-	0
COc1ccc(C(C)=O)cc1COC(=O)c1c(C)noc1C	0	?	0	0	15µM
Cc1ccc(CNC(=O)CSc2ccsc2[N+](=O)[O-])cc1	0	?	?	0	10µM
CC(C(=O)Nc1ccc(Cl)cc1Cl)N1C(=O)NC2(CCCCCCC2)C1=O (stereo not drawn)	0	?	0	0	?
CCC(C(=O)NCCc1ccc(SC)cc1)n1nc(C)c2c(C)n(-c3ccc(C)cc3)nc2c1=O (stereo not drawn)	-	13µM	-	-	16µM
C=CCNC(=O)C1CCN(S(=O)(=O)c2ccc(Br)cc2)CC1	0	?	0	0	16.4µM
CC(C)Cc1nnc(NC(=O)CCC(=O)N2CCN(c3ccccc3F)CC2)s1	0	0	0	0	0
O=C(CN1CCCCCCC1)N/N=C/c1ccc([N+](=O)[O-])o1	0	?	0	0	?
COc1ccc(NC(=O)CN2C(=O)NC(C)(c3ccccc3)C2=O)c(OC)c1 (stereo not drawn)	0	0	0	0	0
Cc1cc(C)c2nc(N3CCN(C)CC3)c(C#N)cc2c1	0	0	0	0	?
CCN(CC)CCCN=Cc1c(-c2ccccc2)[nH]n(-c2nc3ccccc3s2)c1=O	0	0	0	0	?
COc1ccc(OCC(=O)Nc2cccc(NC(=O)c3ccco3)c2)cc1	0	0	0	0	?
CCOC(=O)NC1(NCc2ccccc2)Oc2ccccc2O1	?	?	0	?	21µM
COc1ccc(-c2nc3ccccc3c(=O)n2N)cc1	0	0	0	0	0
COC(=O)/C(C#N)=C/c1ccc(N2CCOCC2)c([N+](=O)[O-])c1	0	0	0	0	0
CCC(C)N=C1Sc2nc3ccc(C)cc3cc2CN1CCOC (stereo not drawn)	0	?	-83	0	?
O=S(=O)(c1ccccc1)[C@@]1(c2ccc(Br)cc2)C[C@@H]2ON=C(c3ccccc3)[C@@H]2C1	0	?	0	0	12µM
Cc1ccnc2ccc(I)cc12	-	?	-	-	0
CC1(C)Cc2cccc(OCC(=O)OCC(=O)Nc3cccc(S(N)(=O)=O)c3)c2O1	0	0	0	0	0
COc1ccc(OC)c(NC(=O)Nc2cc(NC(=O)Nc3cc(OC)ccc3OC)c(C)nc2C)c1	23µM	0	0	18µM	?
SMILES	HT1080 IDH1KD tx	TDP1 cell CPT	IL1B secr inh	HT1080NT lethal	DT40 TDP1 no CPT
CN(C)S(=O)(=O)c1cccc(NC(=S)N/N=C/C2CC=CCC2)c1 (stereo not drawn)	0	0	0	0	0
COc1ccc(-c2nc(CCNC(=O)c3cccs3)cs2)cc1	0	16.4µM	0	0	20.6µM
CCOC(=O)C1CCCN(C(=O)c2cnn(-c3ncc4c(n3)-c3ccccc3CCC4)c2C2CC2)C1 (stereo not drawn)	-	0	-	-	0
CC1CN(C(=O)CSc2nc(N)c(NC(=O)c3ccc(C(F)(F)F)cc3)c(=O)[nH]2)CC(C)O1 (stereo not drawn)	0	0	0	0	0
CCCNC(=O)CCC(=O)N1Cc2cccc(OC)c2Oc2ncccc21	-	0	-	-	0
CC(=O)Nc1cc[n+](CC(=O)c2ccc(Cl)cc2)cc1	0	0	0	0	0
O=C(Nc1ncc2c(n1)-c1ccccc1CC2)c1cccs1	0	?	0	0	?
CC1=C(\C=C/C(C)=C/C=C\C(C)=C\C(=O)O)C(C)(C)CCC1	-	14.6µM!	-	-	11.6µM!
COc1ccc(OC)c(NC(=O)Cc2coc3cc(C)cc(C)c23)c1	0	?	0	0	?
COc1ccccc1/C=C/C(C)=O	0	0	0	0	0
O=c1c(-c2ccc(F)cc2)nc2cnc(N3CCOCC3)nc2n1Cc1cccs1	-	0	-	-	0
Cc1ccc(-n2c(C)cc(C(=O)COC(=O)c3ccc[nH]c3=O)c2C)cc1	0	0	0	0	?
Cc1cc(C)nc(NC(=NCCc2c[nH]c3ccccc23)NC(=O)c2ccco2)n1	0	20.6µM	0	0	10.3µM
OC(c1cccnc1)c1nc(/C=C/c2ccc(C(F)(F)F)cc2)cs1 (stereo not drawn)	0	21µM	0	0	2.6µM
COc1ccc(-n2cc(CNC(C)c3ccncn3)c(-c3cccc(F)c3)n2)cc1 (stereo not drawn)	0	?	0	0	26µM
CCCCCCN1CCN(C2CN(Cc3cn(Cc4ccc(Cl)cc4)nn3)S(=O)(=O)C2)CC1 (stereo not drawn)	?	23µM	0	?	16µM
Cc1c(C(=O)N2CCOCC2)[nH]c2c1C(=O)CC(c1ccccc1Cl)C2 (stereo not drawn)	4µM	3.3µM	0	5µM	4.1µM
O=C(CSc1ccc([N+](=O)[O-])cc1)Nc1ccccc1N1CCOCC1	0	?	?	0[9.24 µM]	21µM
Cc1ccnc(NC(=O)/C=C/c2ccccc2Cl)c1	0	0	-69	0	0
O=C(NCc1ccccc1)c1ncn[nH]1	?	0	0	0	0
COc1cc2c(cc1OC)C(C)N(C(=O)c1ccc(Br)o1)CC2 (stereo not drawn)	0	?	0	0	16µM
C=CCOc1cccc(/C=C2\C(=O)N(Cc3ccc(C)cc3)C(C)=C2C(=O)OC)c1	0	?	-91	0	23µM
CC(C)CC(NC(=O)/C(=C/c1ccco1)NC(=O)c1ccc(Br)o1)C(=O)O (stereo not drawn)	0	0	0	0	0
Cn1c(SCC(=O)Nc2ccc3[nH]c(=O)[nH]c3c2)nnc1-c1ccc(F)cc1	0	0	0	0	0
COc1ccc(N2CCN(C(=O)COC(=O)Cc3cccc(OC)c3)CC2)cc1	0	0	0	0	0
CCOc1ccc(NC(=O)CSc2nccn2-c2cccc(C)c2C)cc1	-	18µM	-	-	18µM

High-throughput results deposited in PubChem BioAssay by National Center for Advancing Translational Sciences (NCATS).
